Data reported in PubChem BioAssay (Tox21).
Results filed as inconclusive are left out. The source made the active and inactive calls. Unless noted, calls follow the shape of the dose curve; as a rule, active = well fitted curve in the direction sought with a large enough effect in the repeat runs; inconclusive = weak or mixed curves; inactive = no such curve, though single readings can be large; an effect the other way counts as inactive or inconclusive.

How the values were obtained:
[1] = target: Retinoic acid receptor RXR-alpha (Homo sapiens) (UniProt P19793); test: qHTS assay to identify small molecule agonists of the RXR signaling pathway (AID 1159527; calls by dose curve; also: nearly all actives have a fitted effect of over 35% in size)
Chain of Retinoic acid receptor RXR-alpha (Homo sapiens) (P19793 whole entry, looked up): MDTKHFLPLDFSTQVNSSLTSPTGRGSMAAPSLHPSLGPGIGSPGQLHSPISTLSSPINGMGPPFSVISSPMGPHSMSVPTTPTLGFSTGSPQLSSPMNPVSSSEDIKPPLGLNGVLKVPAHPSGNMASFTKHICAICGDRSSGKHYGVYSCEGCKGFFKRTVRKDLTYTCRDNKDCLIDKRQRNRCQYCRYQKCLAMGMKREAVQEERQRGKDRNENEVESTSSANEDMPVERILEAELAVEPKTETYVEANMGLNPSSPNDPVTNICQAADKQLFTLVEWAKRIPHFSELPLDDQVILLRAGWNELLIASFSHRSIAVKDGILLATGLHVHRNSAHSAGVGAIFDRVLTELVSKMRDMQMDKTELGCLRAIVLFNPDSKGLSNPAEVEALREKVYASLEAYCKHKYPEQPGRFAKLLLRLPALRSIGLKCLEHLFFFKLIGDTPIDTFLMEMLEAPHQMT
Procedure, shortened: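 Agonist mode; 9-cis retinoic acid positive control. HEK 293T UAS-bla reporter cells, 2% charcoal-stripped FBS, 16 hr compound exposure at 37 C/5% CO2. LiveBLAzer B/G FRET substrate 2 hr RT; ex 405, em 460/530 nm.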

[2] = qHTS assay to identify small molecule agonists of the RXR signaling pathway - cell viability counter screen (AID 1159529); also: series mostly up to about 77 µM; nearly all actives have a fitted effect of over 50% in size
Procedure, shortened: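 Luminescence from CellTiter-Glo (30 min, RT) measured viability in the same wells as the beta-lactamase reporter readout. Cells: GeneBLAzer RXR-alpha HEK 293T, 2% charcoal-stripped FBS. Compound exposure 16 hr, 37 C.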

[3] = qHTS assay to identify small molecule antagonists of the retinoid acid receptor (RAR) signaling pathway - cell viability counter screen (AID 1159551); also: nearly all actives have a fitted effect of over 35% in size
Procedure, shortened: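 Cytotoxicity counter screen: ATP content quantified by CellTiter-Glo luminescence in C3RL4 cells treated 6 hr at 37 C with compound and retinol (1 uM final). Cells plated at 1,000/well and cultured overnight before dosing.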

[4] = qHTS assay to identify small molecule antagonists of the retinoic acid receptor (RAR) signaling pathway (AID 1159552; also: nearly all actives have a fitted effect of over 50% in size)
Procedure, shortened: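 Luminescence from a RARE luciferase reporter in C3RL4 cells served as read-out. Cells received compounds together with 1 uM final retinol and incubated 6 hr at 37 C before detection reagent was added for 30 min at room temperature.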

[5] = qHTS assay to identify small molecule agonists of the retinoic acid receptor (RAR) signaling pathway (AID 1159553)
Procedure, shortened: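 Luminescence was measured 30 min after luciferase reagent addition at room temperature. Before that, C3RL4 reporter cells (1,000 per well, plated overnight) were treated with compound for 6 hr at 37 C and 5% CO2.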

[6] = qHTS assay to identify small molecule antagonists of the estrogen related receptor (ERR) signaling pathway from Tox21 library - cell viability counter screen (AID 1224834); also: nearly all actives have a fitted effect of over 30% in size
Procedure, shortened: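 CellTiter-Fluor fluorescence, read after 30 min at 37 C, measures viability of ERR cells. Cells plated at 2,000/well and incubated 6 h before pin-tool compound addition, then exposed 17.5 hours at 37 C.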

[7] = target: Luciferin 4-monooxygenase (Photinus pyralis) (UniProt P08659); test: qHTS assay to identify small molecule inhibitors of firefly luciferase (AID 1224835); also: nearly all actives have a fitted effect of over 25% in size; also: potency is read from the fitted curve at half-maximal effect; as to activity change, negative = inhibition: series mostly up to about 120 µM
Chain of Luciferin 4-monooxygenase (Photinus pyralis) (P08659 whole entry, looked up): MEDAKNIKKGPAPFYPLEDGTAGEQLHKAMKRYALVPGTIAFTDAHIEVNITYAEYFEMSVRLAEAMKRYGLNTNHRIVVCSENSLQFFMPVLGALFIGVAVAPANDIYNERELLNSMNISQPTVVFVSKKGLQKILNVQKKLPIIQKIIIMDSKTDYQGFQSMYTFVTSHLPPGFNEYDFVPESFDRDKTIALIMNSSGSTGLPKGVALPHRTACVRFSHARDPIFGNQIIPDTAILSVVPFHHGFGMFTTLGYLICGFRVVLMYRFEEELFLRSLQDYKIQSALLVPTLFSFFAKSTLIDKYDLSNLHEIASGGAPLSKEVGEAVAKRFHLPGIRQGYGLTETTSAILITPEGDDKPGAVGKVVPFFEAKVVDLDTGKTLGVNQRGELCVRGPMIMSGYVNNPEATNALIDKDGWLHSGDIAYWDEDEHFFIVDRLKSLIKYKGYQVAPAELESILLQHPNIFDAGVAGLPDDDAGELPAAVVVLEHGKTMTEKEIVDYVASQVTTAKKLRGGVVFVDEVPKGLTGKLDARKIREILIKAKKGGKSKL
Procedure, shortened: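 Quantitative HTS format; KM concentrations of both substrates. Purified P. pyralis FLuc activity quantified from luminescence images.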

[8] = qHTS assay to identify small molecule agonists of the constitutive androstane receptor (CAR) signaling pathway - cell viability counter screen (AID 1224836); also: series mostly up to about 92 µM; nearly all actives have a fitted effect of over 45% in size
Procedure, shortened: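 Viability read-out: CellTiter-Fluor fluorescence after 23 h compound exposure at 37 C/5% CO2 in double-stable HepG2-CYP2B6-hCAR cells, with PK11195 present at 0.75 uM final; compounds tested in 15-point titration.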

[9] = qHTS assay to identify small molecule antagonists of the constitutive androstane receptor (CAR) signaling pathway - cell viability counter screen (AID 1224837); also: series mostly up to about 92 µM; nearly all actives have a fitted effect of over 45% in size
Procedure, shortened: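 Cytotoxicity counter-screen: CellTiter-Fluor fluorescence after 23 h compound exposure (15-point qHTS) in double-stable HepG2-CYP2B6-hCAR cells, with 50 nM CITCO added.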

[10] = target: Nuclear receptor subfamily 1 group I member 3 (Homo sapiens) (UniProt Q14994); test: qHTS assay to identify small molecule antagonists of the constitutive androstane receptor (CAR) signaling pathway (AID 1224838);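 also: HepG2 cells stably expressing hCAR with CYP2B6 luciferase reporter stimulated by CITCO; nearly all actives have a fitted effect of over 40% in size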; also: potency is read from the fitted curve at half-maximal effect
Chain of Nuclear receptor subfamily 1 group I member 3 (Homo sapiens) (Q14994 whole entry, looked up): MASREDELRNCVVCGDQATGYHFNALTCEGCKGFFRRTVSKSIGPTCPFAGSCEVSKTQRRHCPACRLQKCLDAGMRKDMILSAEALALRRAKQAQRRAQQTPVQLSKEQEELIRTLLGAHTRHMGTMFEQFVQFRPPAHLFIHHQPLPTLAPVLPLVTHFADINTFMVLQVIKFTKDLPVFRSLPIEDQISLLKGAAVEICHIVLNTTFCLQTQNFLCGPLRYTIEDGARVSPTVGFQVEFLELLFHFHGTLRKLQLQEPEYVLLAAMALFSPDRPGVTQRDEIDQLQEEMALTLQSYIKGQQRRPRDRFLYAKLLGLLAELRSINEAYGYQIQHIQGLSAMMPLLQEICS
Procedure, shortened: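 Antagonism measured as luciferase signal (ONE-Glo, 30 min, room temperature) in CAR-stimulated cells: HepG2-CYP2B6-hCAR double-stable line exposed 24 hr at 37 C to compound in a 15-point series plus 50 nM CITCO.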
% is scaled to controls: 0 for no effect and ±100 for the full control effect.

CC(=O)C1C(=O)C=C(C)OC1=O (stereo not drawn)
inactive: Potency [1] | outcome [2] | outcome [3] | outcome [4] | Potency [5] | outcome [6] | Potency [7] | outcome [8] | outcome [9] | Potency [10]

CC(C)CCOC(=O)c1ccccc1
active: Potency [7] 71 µM
inactive: Potency [1] | outcome [2] | outcome [3] | outcome [4] | Potency [5] | outcome [6] | outcome [8] | outcome [9] | Potency [10]

N#Cc1ccccc1O
inactive: Potency [1] | outcome [2] | outcome [3] | outcome [4] | Potency [5] | outcome [6] | Potency [7] | outcome [8] | outcome [9]

COc1nc(N)nc2nc[nH]c12
inactive: Potency [1] | outcome [2] | outcome [3] | outcome [4] | Potency [5] | outcome [6] | Potency [7] | outcome [8] | outcome [9]

CC(C)Nc1ccccc1
inactive: Potency [1] | outcome [2] | outcome [3] | outcome [4] | Potency [5] | outcome [6] | Potency [7] | outcome [8] | outcome [9] | Potency [10]

CC1(C)Cc2cccc(N)c2O1
inactive: Potency [1] | outcome [2] | outcome [3] | outcome [4] | Potency [5] | outcome [6] | Potency [7] | outcome [8] | outcome [9] | Potency [10]

CCCCCCCCCCCCCCCCCCOCCO
inactive: activation [1] 5.49% [at 15.8 µM] | activity change, negative = cytotoxicity [2] -0.661% [at 15.8 µM] | activity change, negative = cytotoxicity [3] -1.36% [at 19 µM] | activity, negative = inhibition [4] -13.7% [at 19 µM] | Potency [5] | viability change, negative = cytotoxic [6] -3.06% [at 19 µM] | activity change, negative = inhibition [7] -2.69% [at 23.6 µM] | viability change, negative = cytotoxic [8] -7.83% [at 19 µM] | activity change, negative = cytotoxicity [9] 0.177% [at 19 µM] | activity, negative = inhibition [10] -10.5% [at 19 µM]

NCC1(Cc2noc(=O)[nH]2)CCCCC1
inactive: Potency [1] | outcome [2] | outcome [3] | outcome [4] | Potency [5] | outcome [6] | Potency [7] | outcome [8] | outcome [9]

CCNC(=O)NCc1cccc(Cl)c1
inactive: Potency [1] | outcome [2] | outcome [3] | outcome [4] | Potency [5] | outcome [6] | Potency [7] | outcome [8] | outcome [9]

CC(C)C[C@@H]1[C@H](c2ccccc2)OC(=O)N1CCCN1CCCCCC1
inactive: Potency [1] | outcome [2] | outcome [3] | outcome [4] | Potency [5] | outcome [6] | Potency [7] | outcome [8] | outcome [9]

CC(C)C1OCCN1CCOC(=O)NCCCCCCNC(=O)OCCN1CCOC1C(C)C (stereo not drawn)
inactive: Potency [1] | outcome [2] | outcome [3] | outcome [4] | Potency [5] | outcome [6] | Potency [7] | outcome [8] | outcome [9] | Potency [10]

CCCCCCCCCCCCCCCCCC#N
inactive: Potency [1] | outcome [2] | outcome [3] | outcome [4] | Potency [5] | outcome [6] | Potency [7] | outcome [8] | outcome [9]

CCO[Si](CC)(OCC)OCC
inactive: Potency [1] | outcome [2] | outcome [3] | outcome [4] | Potency [5] | outcome [6] | Potency [7] | outcome [8] | outcome [9]

CN(C)CCOC(=O)C(c1ccccc1)C1(O)CCCC1 (stereo not drawn)
inactive: Potency [1] | outcome [2] | outcome [3] | outcome [4] | Potency [5] | outcome [6] | Potency [7] | outcome [8] | outcome [9]

CCCCCC/C=C/C(=O)OC
inactive: Potency [1] | outcome [2] | outcome [3] | outcome [4] | Potency [5] | outcome [6] | Potency [7] | outcome [8] | outcome [9]

C=Cc1ccc(C(C)(C)C)cc1
inactive: Potency [1] | outcome [2] | outcome [3] | outcome [4] | Potency [5] | outcome [6] | Potency [7] | outcome [8] | outcome [9]

COc1cc2c(cc1OC)CN(C(=O)[C@H](C)N[C@@H](CCc1ccccc1)C(=O)O)[C@H](C(=O)O)C2
inactive: Potency [1] | outcome [2] | outcome [3] | outcome [4] | Potency [5] | outcome [6] | Potency [7] | outcome [8] | outcome [9]

OC1(c2ccc(Cl)cc2)CCNCC1
inactive: Potency [1] | outcome [2] | outcome [3] | outcome [4] | Potency [5] | outcome [6] | Potency [7] | outcome [8] | outcome [9]

OC1OCCOC1O (stereo not drawn)
inactive: Potency [1] | outcome [2] | outcome [3] | outcome [4] | Potency [5] | outcome [6] | Potency [7] | outcome [8] | outcome [9]

N#Cc1cscn1
inactive: Potency [1] | outcome [2] | outcome [3] | outcome [4] | Potency [5] | outcome [6] | Potency [7] | outcome [8] | outcome [9]

CCC(C)OC(C)CC (stereo not drawn)
inactive: Potency [1] | outcome [2] | outcome [3] | outcome [4] | Potency [5] | outcome [6] | Potency [7] | outcome [8] | outcome [9] | Potency [10]

Cn1c(=O)c2c(ncn2CCO)n(C)c1=O
inactive: Potency [1] | outcome [2] | outcome [3] | outcome [4] | Potency [5] | outcome [6] | Potency [7] | outcome [8] | outcome [9]

C=C(C)c1cccc(C(C)(C)N=C=O)c1
active: Potency [10] 7.7 µM
inactive: Potency [1] | outcome [2] | outcome [3] | outcome [4] | Potency [5] | outcome [6] | Potency [7] | outcome [8] | outcome [9]

OCCN1CCOCC1
inactive: Potency [1] | outcome [2] | outcome [3] | outcome [4] | Potency [5] | outcome [6] | Potency [7] | outcome [8] | outcome [9]

N#CCC(=O)NN
inactive: Potency [1] | outcome [2] | outcome [3] | outcome [4] | Potency [5] | outcome [6] | Potency [7] | outcome [8] | outcome [9]
